PubChem BioAssay (NCATS)
Inconclusive results are not listed. Calls of active or inactive are those of the source. Unless noted, calls come from the whole dose curve; as a rule, active = well fitted curve in the direction sought with a large enough effect; inconclusive = small, poorly fitted or top-dose-only effect, or another doubt; inactive = no such curve, though single readings can be large; an effect the other way counts as inactive or inconclusive.

How the values were obtained:
[1] = target: Chromobox protein homolog 1 (Homo sapiens) (UniProt P83916); test: qHTS Validation Assay for Inhibitors of HP1-beta Chromodomain Interactions with Methylated Histone Tails (AID 488953); note: nearly all actives have a fitted effect of over 50% in size; note: potency is the fitted concentration of half-maximal effect
Sequence of Chromobox protein homolog 1 (Homo sapiens) (P83916 whole entry, looked up): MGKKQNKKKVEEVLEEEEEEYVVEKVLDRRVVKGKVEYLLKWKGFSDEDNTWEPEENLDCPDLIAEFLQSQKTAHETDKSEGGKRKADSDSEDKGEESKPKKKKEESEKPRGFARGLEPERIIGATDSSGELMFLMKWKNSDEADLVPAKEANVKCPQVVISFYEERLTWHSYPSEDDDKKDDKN
Summary of the method: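 AlphaScreen proximity signal from streptavidin donor and nickel chelate acceptor beads (final 10 ug/mL) after 30 min dark incubation. Compounds had 30 min at room temperature with preformed complex of 50 nM HP1-beta and 50 nM b-H3(1-18)K9me3 in PBS pH 7.4 with 0.01% Tween-20.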

[2] = target: D(1A) dopamine receptor (Homo sapiens) (UniProt P21728); test: HTS Assay for Allosteric Agonists of the Human D1 Dopamine Receptor: Primary Screen for Agonists (AID 488981); note: 0% is about no effect
Sequence of D(1A) dopamine receptor (Homo sapiens) (P21728 whole entry, looked up): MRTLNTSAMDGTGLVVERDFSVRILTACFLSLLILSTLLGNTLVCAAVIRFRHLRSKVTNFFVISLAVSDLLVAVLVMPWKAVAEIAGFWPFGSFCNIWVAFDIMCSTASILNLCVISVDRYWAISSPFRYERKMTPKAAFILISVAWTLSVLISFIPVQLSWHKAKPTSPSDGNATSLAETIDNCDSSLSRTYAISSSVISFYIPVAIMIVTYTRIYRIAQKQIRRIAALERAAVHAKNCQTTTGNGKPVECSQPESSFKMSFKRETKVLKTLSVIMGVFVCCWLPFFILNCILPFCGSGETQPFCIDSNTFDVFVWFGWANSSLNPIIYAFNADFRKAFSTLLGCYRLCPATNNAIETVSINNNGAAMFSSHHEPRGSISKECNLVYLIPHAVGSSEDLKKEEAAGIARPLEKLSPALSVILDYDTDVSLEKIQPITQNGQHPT
Summary of the method: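 Tetracycline-induced HEK293 Trex D1 cells with forced coupling to calcium, loaded with no-wash calcium dye; kinetic fluorescence read 180 s after compound addition for agonism, then a further 180 s after an EC20 dopamine challenge for potentiation.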

[3] = target: D(1A) dopamine receptor (Homo sapiens) (UniProt P21728); test: HTS Assay for Allosteric Agonists of the Human D1 Dopamine Receptor: Primary Screen for Antagonists (AID 488983);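 note: calcium flux response to an EC80 dopamine challenge measured with no-wash dye; % is set by controls: 0 for no effect and ±100 for the full control effect; nearly all actives have a fitted effect of over 65% in size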
Summary of the method: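 Calcium-flux read-out in inducible HEK293 T-REx cells expressing D1, dye-loaded 30–90 min at room temperature. Kinetic reads: 180 s after compound (agonist phase), then 180 s after an EC80 dopamine challenge.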

[4] = target: ATP-dependent 6-phosphofructokinase (Trypanosoma brucei brucei) (UniProt O15648); test: qHTS Assay to Find Inhibitors of T. brucei phosphofructokinase: hit validation (AID 492961); note: series mostly up to about 51 µM; % is set by controls: 0 for no effect and ±100 for the full control effect
Summary of the method: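 Luminescence from ADP-Glo reports ADP generated as T. brucei PFK (1.25 nM) phosphorylates 0.5 mM fructose-6-phosphate using 0.1 mM ATP. Reactions ran 45 min at room temperature, pH 8.0.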

[5] = Validation screen for small molecules that induce genotoxicity in human embryonic kidney (HEK293T) cells expressing luciferase-tagged ELG1 (AID 493106); note: 0% is about no effect
Summary of the method: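 ELG1-luciferase reporter readout (ONE-Glo, 30 min, room temperature) after 16 hr compound treatment at 37 °C of HEK293T cells at 2,000 per well. Rising luminescence flags genotoxic stress.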

[6] = target: ATPase family AAA domain-containing protein 5 (Homo sapiens) (UniProt Q96QE3); test: Validation screen for small molecules that inhibit ELG1-dependent DNA repair in human embryonic kidney (HEK293T) cells expressing luciferase-tagged ELG1 (AID 493107); note: nearly all actives have a fitted effect of over 70% in size; note: potency is the fitted concentration of half-maximal effect
Sequence of ATPase family AAA domain-containing protein 5 (Homo sapiens) (Q96QE3 whole entry, looked up, the tested form may be a part): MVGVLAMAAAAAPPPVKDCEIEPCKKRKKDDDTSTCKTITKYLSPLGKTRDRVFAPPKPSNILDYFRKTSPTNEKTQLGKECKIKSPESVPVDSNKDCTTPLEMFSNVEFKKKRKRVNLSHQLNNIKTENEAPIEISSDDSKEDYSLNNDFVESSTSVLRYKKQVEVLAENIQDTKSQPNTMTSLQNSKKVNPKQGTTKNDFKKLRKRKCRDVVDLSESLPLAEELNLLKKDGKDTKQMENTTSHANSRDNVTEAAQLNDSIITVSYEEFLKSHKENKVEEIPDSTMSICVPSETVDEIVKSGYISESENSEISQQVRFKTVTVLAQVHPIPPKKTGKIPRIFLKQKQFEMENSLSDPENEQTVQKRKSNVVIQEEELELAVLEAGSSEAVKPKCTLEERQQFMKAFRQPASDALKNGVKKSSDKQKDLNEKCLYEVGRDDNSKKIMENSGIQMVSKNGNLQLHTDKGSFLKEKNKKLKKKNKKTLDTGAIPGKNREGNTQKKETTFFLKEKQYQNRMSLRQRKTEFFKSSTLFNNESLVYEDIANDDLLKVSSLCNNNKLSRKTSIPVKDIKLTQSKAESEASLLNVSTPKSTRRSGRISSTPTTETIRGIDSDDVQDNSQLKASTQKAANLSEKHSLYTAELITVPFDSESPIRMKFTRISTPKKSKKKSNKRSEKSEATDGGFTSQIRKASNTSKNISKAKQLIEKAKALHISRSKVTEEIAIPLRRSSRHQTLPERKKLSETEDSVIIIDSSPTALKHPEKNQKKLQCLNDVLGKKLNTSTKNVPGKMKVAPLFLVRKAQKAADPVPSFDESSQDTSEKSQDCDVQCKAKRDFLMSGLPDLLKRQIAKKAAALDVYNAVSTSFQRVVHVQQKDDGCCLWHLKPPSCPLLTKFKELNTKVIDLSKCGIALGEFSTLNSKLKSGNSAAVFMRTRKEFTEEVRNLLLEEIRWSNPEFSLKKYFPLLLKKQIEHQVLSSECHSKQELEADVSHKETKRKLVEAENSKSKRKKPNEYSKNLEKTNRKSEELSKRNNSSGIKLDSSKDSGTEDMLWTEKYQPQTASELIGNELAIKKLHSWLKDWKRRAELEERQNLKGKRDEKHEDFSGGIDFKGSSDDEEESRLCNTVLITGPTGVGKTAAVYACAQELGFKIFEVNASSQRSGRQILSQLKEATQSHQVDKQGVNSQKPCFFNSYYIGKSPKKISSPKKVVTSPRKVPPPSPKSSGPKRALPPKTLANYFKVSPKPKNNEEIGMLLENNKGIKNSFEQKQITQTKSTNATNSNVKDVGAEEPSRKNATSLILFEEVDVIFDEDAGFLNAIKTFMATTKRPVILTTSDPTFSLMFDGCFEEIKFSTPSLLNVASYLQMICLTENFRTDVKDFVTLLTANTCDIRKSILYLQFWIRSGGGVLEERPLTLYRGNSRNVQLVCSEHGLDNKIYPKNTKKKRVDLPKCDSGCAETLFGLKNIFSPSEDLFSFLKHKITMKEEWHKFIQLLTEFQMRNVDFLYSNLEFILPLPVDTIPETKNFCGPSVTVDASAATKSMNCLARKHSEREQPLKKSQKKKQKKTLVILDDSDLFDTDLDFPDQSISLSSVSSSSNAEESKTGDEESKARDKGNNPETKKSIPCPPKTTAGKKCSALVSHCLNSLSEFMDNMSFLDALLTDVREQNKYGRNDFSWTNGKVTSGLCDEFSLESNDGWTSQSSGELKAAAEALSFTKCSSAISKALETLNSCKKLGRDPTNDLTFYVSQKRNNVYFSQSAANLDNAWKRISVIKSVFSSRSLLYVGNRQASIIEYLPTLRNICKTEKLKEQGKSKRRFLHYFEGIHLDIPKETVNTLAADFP
Summary of the method: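 Luciferase read-out, ONE-Glo, 30 min at room temperature, follows 16 h co-exposure at 37 C of compound and the DNA-damaging agent 5-fluorouridine. Cells: HEK293T with ELG1-luciferase fusion, 2,000 per well, DMSO as vehicle.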

[7] = qHTS for Inhibitors of Cell Surface uPA Generation: Validation Assay (AID 493164);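 note: RAW 264.7 macrophage cells exposed to compound for 18 h; 0% is about no effect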
Summary of the method: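 ATP-Lite luminescence read-out: ATP remains high when uPA activity-dependent LF translocation into the cytoplasm is blocked. RAW 264.7 cells, 18 h compound exposure at 37 C; 7-point titration, 2.45 nM to 38.3 uM final.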

[8] = target: Peptidyl-prolyl cis-trans isomerase NIMA-interacting 1 (Homo sapiens) (UniProt Q13526); test: qHTS Validation Assay to Find Inhibitors of Pin1 (AID 504536; active = well fitted inhibition curve with a large enough effect in the polarisation, with a control signal flat, not every such curve was filed as active; the % refers to the polarisation;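 note: 0% = full Pin1 enzyme wells and -100% = no-enzyme wells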)
Sequence of Peptidyl-prolyl cis-trans isomerase NIMA-interacting 1 (Homo sapiens) (Q13526 whole entry, looked up): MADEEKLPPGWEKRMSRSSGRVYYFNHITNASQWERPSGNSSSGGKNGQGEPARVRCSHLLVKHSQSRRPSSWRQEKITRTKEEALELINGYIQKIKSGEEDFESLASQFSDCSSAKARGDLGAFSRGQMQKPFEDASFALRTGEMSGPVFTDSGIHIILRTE
Summary of the method: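 Fluorescence polarization competition: compounds (titration) displace HiFluor-488-labeled Pin1-1b peptide from Pin1 (0.3 uM final) in pH 7.5 HEPES buffer with DTT, 10 min at room temperature; %Activity normalized to no-enzyme wells, curves fitted.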

[9] = target: Phosphoglycerate kinase, glycosomal (Trypanosoma brucei brucei) (UniProt P07378); test: qHTS Validation Assay to Find Inhibitors of Phosphoglycerate Kinase (AID 504547);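 note: control wells lack PGK and mark full inhibition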
Sequence of Phosphoglycerate kinase, glycosomal (Trypanosoma brucei brucei) (P07378 whole entry, looked up): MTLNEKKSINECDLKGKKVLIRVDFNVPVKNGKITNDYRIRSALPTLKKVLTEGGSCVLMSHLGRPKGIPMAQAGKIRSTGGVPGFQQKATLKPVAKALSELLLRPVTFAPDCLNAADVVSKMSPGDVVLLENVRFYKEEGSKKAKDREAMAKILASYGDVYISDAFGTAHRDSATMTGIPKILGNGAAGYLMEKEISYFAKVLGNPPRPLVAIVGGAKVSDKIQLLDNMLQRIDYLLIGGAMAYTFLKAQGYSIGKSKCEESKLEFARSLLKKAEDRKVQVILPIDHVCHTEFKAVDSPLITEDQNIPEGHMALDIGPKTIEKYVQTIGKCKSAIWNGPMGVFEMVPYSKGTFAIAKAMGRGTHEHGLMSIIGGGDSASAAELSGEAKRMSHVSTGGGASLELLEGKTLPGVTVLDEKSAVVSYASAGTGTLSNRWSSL
Summary of the method: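 Compounds are pinned into the substrate/PGK mixture, and GAPDH (100nM final) is added to start the reaction by producing 1,3-BPG. After 60 minutes at room temperature, Kinase-Glo Plus is added and luminescence is measured 10 minutes later.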

[10] = target: phosphoglycerate mutase (Leishmania major) (UniProt Q4Q090); test: qHTS Validation Assay to Find Inhibitors of Phosphoglycerate Mutase (AID 504548); note: series mostly up to about 58 µM; % is set by controls: 0 for no effect and ±100 for the full control effect
Summary of the method: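 Lm PGAM 1.25nM final; 100 mM TEA pH 7.6, 5 mM MgCl2, 0.01% Tween-20; 45 min RT; Kinase-GloPlus, 10 min; end-point luminescence. Enzyme-free wells as negative controls.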

[11] = Inducers of the Endoplasmic Reticulum Stress Response (ERSR) in human glioma: Validation (AID 504836); note: 0% is about no effect
Summary of the method: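 Stably transfected U87-MG glioma cells carrying a GRP78-based luciferase sensor; 16 h compound incubation. Luminescence end-point read 10 min after Bright-Glo addition at room temperature.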

[12] = target: Ubiquitin carboxyl-terminal hydrolase 1 (Homo sapiens) (UniProt O94782); test: Inhibitors of USP1/UAF1: Pilot qHTS (AID 504865);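 note: rhodamine fluorescence freed from ubiquitin-rhodamine substrate followed over time; top concentration of the series differs between compounds; % is set by controls: 0 for no effect and ±100 for the full control effect; nearly all actives have a fitted effect of over 35% in size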
Sequence of Ubiquitin carboxyl-terminal hydrolase 1 (Homo sapiens) (O94782 whole entry, looked up): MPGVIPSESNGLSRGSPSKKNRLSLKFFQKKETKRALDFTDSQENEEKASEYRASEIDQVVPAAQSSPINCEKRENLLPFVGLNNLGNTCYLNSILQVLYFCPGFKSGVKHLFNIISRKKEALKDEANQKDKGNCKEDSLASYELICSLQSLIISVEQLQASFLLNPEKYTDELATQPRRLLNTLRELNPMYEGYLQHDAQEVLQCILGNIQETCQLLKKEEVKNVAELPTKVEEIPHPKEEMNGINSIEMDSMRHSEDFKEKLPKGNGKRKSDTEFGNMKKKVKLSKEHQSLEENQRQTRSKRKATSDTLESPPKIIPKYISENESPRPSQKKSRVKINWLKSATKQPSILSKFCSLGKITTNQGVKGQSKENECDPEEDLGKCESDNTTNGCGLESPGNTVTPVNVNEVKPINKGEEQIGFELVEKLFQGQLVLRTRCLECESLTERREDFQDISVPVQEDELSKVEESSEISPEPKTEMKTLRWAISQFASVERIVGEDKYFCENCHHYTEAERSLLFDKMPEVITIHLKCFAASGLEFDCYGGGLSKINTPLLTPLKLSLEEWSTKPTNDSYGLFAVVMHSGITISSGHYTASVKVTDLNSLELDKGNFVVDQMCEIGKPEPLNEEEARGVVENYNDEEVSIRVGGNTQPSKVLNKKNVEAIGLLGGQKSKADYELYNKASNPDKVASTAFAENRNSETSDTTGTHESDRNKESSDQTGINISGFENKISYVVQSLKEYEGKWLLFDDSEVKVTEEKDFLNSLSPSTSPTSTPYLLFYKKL
Summary of the method: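 USP1/UAF1 complex at 1 nM preincubated 15 min at room temperature with compound, then Ub-Rho substrate added at 150 nM final. Fluorescence (480/540 nm) read kinetically in 50 mM HEPES pH 7.8, 0.5 mM EDTA, 1 mM TCEP, 0.1 mg/ml BSA, 0.01% Tween-20.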

[13] = qHTS for Inhibitors of ATXN expression: Validation of Cytotoxic Assay (AID 588349); note: % is set by controls: 0 for no effect and ±100 for the full control effect
Summary of the method: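 Cytotoxicity counter-screen: ATP-based luminescent viability (CellTiter Glo) after 72 hr exposure of HEK293 cells to a compound titration at 37 degrees C.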

[14] = target: Transient receptor potential cation channel subfamily V member 1 (Homo sapiens) (UniProt Q8NER1); test: HTS Assay for Compounds that Act as Enhancers of the Vanilloid Receptor 1 (AID 488979); note: 0% is about no effect
Summary of the method: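 TRPV1 cells loaded with Fluo-8 calcium dye; compound added and Ca2+ signal (ex 480/em 520 nm) followed 3 min, then capsaicin at EC20 added and read 2 more min to detect enhancement.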

[15] = target: Thyrotropin receptor (Homo sapiens) (UniProt P16473); test: qHTS Assay for Antagonists of the Thyroid Stimulating Hormone Receptor (AID 488980); note: series mostly up to about 58 µM; 0% is about no effect
Summary of the method: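 TSHR-transfected HEK293 cells (2000/well) in HEPES-buffered HBSS with 70 uM RO 20-1724 were stimulated with 4 nM TSH (EC80, final) in the presence of compound. cAMP was measured by HTRF competition after lysis and 30 min at RT.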

[16] = target: Thyrotropin-releasing hormone receptor (Homo sapiens) (UniProt P34981); test: qHTS for Small Molecule Agonists and Allosteric Enhancers of Human TRH Receptor: Validation Screen for Agonists (AID 493127;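 active = calcium activation more than 3 SD above the typical response in the agonist read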;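 note: intracellular calcium rise by fluo-8 fluorescence before TRH EC20 addition; 0% is about no effect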); conditions: TRH receptor agonist cell assay; at 2 µM; stronger effect = higher value
Sequence of Thyrotropin-releasing hormone receptor (Homo sapiens) (P34981 whole entry, looked up): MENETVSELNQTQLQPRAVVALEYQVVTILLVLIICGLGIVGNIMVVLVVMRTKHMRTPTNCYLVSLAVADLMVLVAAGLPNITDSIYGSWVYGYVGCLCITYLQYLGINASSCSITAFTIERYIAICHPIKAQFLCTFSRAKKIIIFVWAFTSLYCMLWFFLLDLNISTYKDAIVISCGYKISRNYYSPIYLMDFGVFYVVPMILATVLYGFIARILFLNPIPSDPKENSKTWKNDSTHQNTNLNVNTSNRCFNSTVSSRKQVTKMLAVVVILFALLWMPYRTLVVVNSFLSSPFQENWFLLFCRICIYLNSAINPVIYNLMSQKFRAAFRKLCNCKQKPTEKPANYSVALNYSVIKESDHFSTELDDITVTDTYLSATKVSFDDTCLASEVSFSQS
Summary of the method: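 Compound-evoked intracellular calcium release in fluo-8-loaded TRHR cells, read kinetically on FDSS (Ex 480/Em 530, 1 s/cycle) after 23 nL pintool transfer. Agonist phase preceded 10 nM TRH EC20 addition.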

[17] = target: Galactokinase (Homo sapiens) (UniProt P51570); test: qHTS Validation Assay for Inhibitors of Human Galactokinase (GALK) (AID 493189); note: 0% is about no effect
Sequence of Galactokinase (Homo sapiens) (P51570 whole entry, looked up): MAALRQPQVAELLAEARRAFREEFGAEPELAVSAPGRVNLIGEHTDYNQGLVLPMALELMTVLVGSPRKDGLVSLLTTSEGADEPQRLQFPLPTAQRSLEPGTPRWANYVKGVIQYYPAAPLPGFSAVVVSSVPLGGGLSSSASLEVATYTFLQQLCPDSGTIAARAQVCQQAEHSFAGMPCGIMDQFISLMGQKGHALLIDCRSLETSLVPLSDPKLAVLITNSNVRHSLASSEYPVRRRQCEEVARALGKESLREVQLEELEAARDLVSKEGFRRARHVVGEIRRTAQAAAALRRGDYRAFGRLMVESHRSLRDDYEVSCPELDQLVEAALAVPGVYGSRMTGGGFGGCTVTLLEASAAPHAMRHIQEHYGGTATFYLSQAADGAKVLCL
Summary of the method: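 GALK (5 nM) with 35 uM ATP and 100 uM galactose in HEPES pH 8.0 with MgCl2, NaCl, DTT and BSA. Reaction ran 1 h at room temperature. Residual ATP read by Kinase-Glo Plus luminescence.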

[18] = Validation screen for small molecules that induce DNA re-replication in SW480 colon adenocarcinoma cells (AID 504364); note: 0% is about no effect
Summary of the method: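 Image-based DNA content read-out: Hoechst stain 40 min, total nuclear fluorescence intensity (ex 405 nm, em 500-530 nm) after 48 h compound exposure of 250 SW480 cells/well at 37 C, 5% CO2, versus DMSO vehicle.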

[19] = Nrf2 qHTS screen for inhibitors: Validation (AID 493153; active = well fitted inhibition curve with a large enough effect in the main read-out, with a control signal flat, not every such curve was filed as active); conditions: Potency: luciferase luminescence; viability change: measured here: cytotoxicity max response
Summary of the method: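 Concentration-response on A549 ARE_Fluc reporter cells exposed 18-24 h at 37 C, 5% CO2. Cytotoxicity read first by CellTiter-Fluor fluorescence (Ex 405/Em 525), then Nrf2 inhibition by BugLite luminescence after 15 min.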

[20] = target: DNA dC->dU-editing enzyme APOBEC-3G (Homo sapiens) (UniProt Q9HC16); test: qHTS for inhibitors of Vif-A3G interactions: Validation (AID 588379); note: 0% is about no effect
Summary of the method: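 Yellow fluorescence (Ex 488, Em 500-530) of Vif-coexpressing HeLa A3G-eYFP cells, scanned by Acumen cytometer, reports blocked A3G degradation. Cells plated at 700/well overnight at 37 deg C before compound addition, then a further overnight compound incubation at 37 deg C.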

CC(=O)[C@H]1CC[C@H]2[C@@H]3CC[C@H]4C[C@](C)(O)CC[C@]4(C)[C@H]3CC[C@]12C
inactive: Potency [1] | Potency [2] | Potency [3] | outcome [4] | Potency [5] | Potency [6] | outcome [7] | Potency [8] | Potency [9] | outcome [10] | outcome [11] | Potency [12] | Potency [13]

COC[C@H]1OC(=O)c2coc3c2[C@@]1(C)C1=C(C3=O)C2CCC(=O)[C@@]2(C)C[C@H]1OC(C)=O (some centres not stated)
inactive: Potency [1] | outcome [14] | outcome [15] | Potency [2] | Potency [3] | Potency [5] | Potency [6] | activation [16] 0.25% | outcome [17] | Potency [18] | Potency [9] | outcome [10] | Potency [12]

c1ccc(C2CC2)c(OCC2=NCCN2)c1
5.58%: viability change [19]
inactive: outcome [14] | outcome [15] | Potency [2] | Potency [3] | Potency [5] | Potency [6] | activation [16] 0.562% | Potency [19] | outcome [7] | outcome [17] | Potency [18] | Potency [8] | Potency [9] | outcome [10] | outcome [11] | Potency [12] | Potency [13] | outcome [20]

Cc1cccc(C)c1NC(=O)CN1CCCC1=O
-4.1%: viability change [19]
inactive: Potency [1] | Potency [2] | Potency [3] | Potency [5] | Potency [6] | Potency [19] | outcome [7] | Potency [9] | outcome [10] | outcome [11] | Potency [12] | Potency [13]

O=c1[nH]c2ccccc2n1C1CCN(CCCC(c2ccc(F)cc2)c2ccc(F)cc2)CC1
inactive: outcome [14] | outcome [15] | Potency [2] | Potency [5] | outcome [7] | outcome [17] | Potency [18] | Potency [8] | Potency [9] | outcome [10] | outcome [11] | Potency [13] | outcome [20]
active: Potency [1] 35.5 µM | Potency [6] 11.6 µM

CNCC(O)c1ccc(O)cc1 (configuration not stated)
-6.1%: viability change [19]
inactive: Potency [1] | outcome [14] | outcome [15] | Potency [2] | Potency [3] | Potency [5] | Potency [6] | activation [16] 1.12% | Potency [19] | outcome [7] | outcome [17] | Potency [18] | Potency [8] | Potency [9] | outcome [10] | outcome [11] | Potency [12] | Potency [13]

COc1ccc(C(CN(C)C)C2(O)CCCCC2)cc1 (configuration not stated)
3.45%: viability change [19]
inactive: Potency [1] | Potency [2] | Potency [3] | outcome [4] | Potency [5] | Potency [6] | Potency [19] | outcome [7] | Potency [8] | Potency [9] | outcome [10] | outcome [11] | Potency [12] | Potency [13]
